Screening data from PubChem.
The full list was thinned out, with hits kept by preference.
Pf Dd2 inh: Plasmodium falciparum Dd2 growth inhibition; P. falciparum Dd2 growth, SYBR Green, 72 h; AID 1347417; Potency, µM (titrated, usually from 28.9 µM), for the others: at the highest dose activity, negative = inhibition, actives largely listed as inhibitors; hit rate 4.3% among 120,000; active means well fitted inhibition curve with a large enough effect;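 further: plate controls were DMSO vehicle for no effect and reference drug for full effect; nearly all actives have a fitted effect of over 65% in size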
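Infected erythrocytes (Dd2, 0.3% parasitemia, 2.5% hematocrit final) are added to compound in RPMI-1640/Albumax II medium, grown 72 h at 37C in low oxygen, then lysed with saponin/Triton-X containing SYBR Green and read by fluorescence.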
* hit, by the source's call; i = inactive; [ ] = remark or other dose. Potency means the concentration at half of the fitted maximal effect.

SMILES	Pf Dd2 inh
CCC(=O)N1CCCN(C)c2ccccc21	16%
CCN(C(=O)C1CCC(=O)N(CCc2ccc(Cl)cc2)C1)C(C)C (stereo not drawn)	2%
CN(Cc1ccc(OC(F)(F)F)cc1)C1CCCc2ccccc21 (stereo not drawn)	-17%[44.1 µM]
Cc1ccc(CNS(=O)(=O)c2c(C(=O)N3CCC(C)CC3)c(C)n(C)c2C)cc1	12%
CC(C)NC(=O)C[C@@H]1C[C@H]2O[C@H](CNC(=O)NC(C)C)[C@@H](O)[C@H]2O1	44%[44.1 µM]
CCCCOCc1cc(CN2CCN(c3cccc(Cl)c3)CC2)c(O)c2ncccc12	1µM*
CCn1ccc(C(=O)N[C@@H]2CN(S(C)(=O)=O)C[C@H]2CN(C)C)n1	33%
CCOC(=O)N1CCC(N2CCCC(CCC(=O)Nc3ccc(OC)c(Cl)c3)C2)CC1 (stereo not drawn)	0%
N#Cc1ccc(CNC2(Cc3cc(-c4ccc(F)cc4)on3)COC2)cc1	i
COc1cccc(CN2CC[C@@H]3C(=O)NCCCCCCN(Cc4ccncc4)[C@@H]3C2)n1	4µM*
COCC(=O)N1CCC(O)(c2csc(CN3CCc4ccccc4C3)n2)CC1	i
O=C(N1CCCCC1)N1CCCC(c2nnc3n2CCNC3)C1 (stereo not drawn)	-3%
COc1cc2c(=O)c(C(=O)c3ccc(C)c(C)c3)cn(Cc3ccccc3)c2cc1OC	13µM*
CCCS(=O)(=O)Nc1ccc2n(c1=O)C[C@H]1C[C@@H]2CN(C(=O)c2ccc(-c3ccccc3)cc2)C1	-3%
COc1ccc(CNC(=O)C[C@@H]2CCNC[C@@H]2Cc2cc(COc3ccccc3)on2)cc1OC	-19%
O=C(c1ccc(-c2ccc(O)cc2)cc1)N1CCOC2(CNCCOC2)C1 (stereo not drawn)	-17%
CC(C)n1cnnc1-c1nn(C)c2c1CN(C(=O)Cc1c[nH]c3ccccc13)CC2	8.9µM*
c1ccc2[nH]c(C3CCC(Cn4cc(-c5cncnc5)nn4)CC3)nc2c1 (stereo not drawn)	-2%
COc1ccc(OC)c(NC(=O)Cn2cccc2-c2nc(-c3ccc(OC)c(F)c3)no2)c1	5%
O=C(NCCc1noc(C(F)(F)F)n1)[C@H]1CCC[C@H](O)C1	-1%
CC(C)NC(=O)N1CCN(C(=O)C2CCCCC2)[C@@H](C(=O)N[C@@H](CC2CCCCC2)C(N)=O)C1	-21%
Cn1cc(CNC(=O)C[C@@H]2C[C@H]3O[C@H](CNC(=O)NC4CCCCC4)[C@@H](O)[C@H]3O2)cn1	i
O=C(C1CCCC1)N1CCC2(CC1)C(=O)NCN2Cc1ccc(Cl)cc1	i
Cc1ccc(C(=O)N2CCC(N3CC(OCC4CC4)C34CCCCC4)CC2)cn1 (stereo not drawn)	-5%
O=C(N[C@H]1CCN2C(=O)c3cc(/C=C/c4ccccc4)ccc3NC(=O)[C@H]12)c1cnccn1	-14%[44.1 µM]
SMILES	Pf Dd2 inh
Cc1ccc(Cn2cc(-c3ccncc3)cc2C(=O)N2CCN(C)CC2)cc1	6.3µM*
CCCn1c2ccc(C)cc2c2nnc(SCCN3CCCCC3)nc21	8.9µM*
CC1=C(C(=O)Nc2ccccc2)C(c2ccccc2)n2nc(-c3ccco3)nc2N1 (stereo not drawn)	i
CCOc1cc(=O)n2c(c1C(=O)NCc1ccccc1Cl)CCCC2	21%
COCCNc1nc(-c2c(C)noc2C)cc2cc(C(C)C)oc12	-8%[44.1 µM]
O=C1NC2(CCNCC2)C(=O)N1CCCc1cccnc1	-3%
C[C@@H]1C(=O)O[C@H]2[C@H]1CC[C@@]1(C)Cc3sc(NC(=O)c4c(Cl)cccc4Cl)nc3[C@@H](C)[C@H]21	i
CC(C)N1CNC(=O)C12CCN(C(=O)c1ccc(Cl)cc1)CC2	17%
CCCNC(=O)N(C1CCOCC1)C1CCN(Cc2cccnc2)CC1	-23%
O=C(c1ccc(F)cc1)N1CCC(C(=O)O)(c2ccccc2)CC1	3%
Cc1nnsc1C(=O)N[C@H]1CCN(C(=O)c2ccco2)[C@H](C(=O)N[C@@H](Cc2cccs2)C(N)=O)C1	0%
O=C(Nc1ccc2c(N3CCCCC3)ncnc2c1)c1ccc(F)cc1	3.2µM*
COc1ccc(OCC(=O)N(Cc2cccs2)c2ccc(OC)cc2)cc1	-20%
CCCn1ccnc1CN1CCCC12CCN(c1ccc(C(F)(F)F)cn1)CC2	11µM*
CS(=O)(=O)c1ccc(S(=O)(=O)N2CCC3(CCCNC3)C2)cc1 (stereo not drawn)	5%
CCN(CC)Cc1cnc2c(C(=O)N3CCCN4CCC[C@H]4C3)cnn2c1	-23%
COc1ccc(CCNC(=O)CN2C(=O)NC(c3ccc(Cl)cc3)C3=C2COC3=O)cc1OC (stereo not drawn)	i
COc1ccc(C2(C(=O)N3CCCC(c4nc(-c5ccccc5)no4)CCNC(=O)CC3)CC2)cc1 (stereo not drawn)	7.9µM*
C=CCN1CCN(C(=O)CCC[C@@H]2[C@H]3CCCN4CCC[C@@H](CN2Cc2ccccc2)[C@@H]34)CC1	i
O=C(Nc1cccc(O)c1)c1cc(-c2ccccc2F)no1	-13%
CCOC(=O)c1oc2ccc(S(=O)(=O)N3CCC(c4noc(C5CC5)n4)C3)cc2c1C (stereo not drawn)	i[5.79 µM]
CCCNC(=O)C(NC(=O)c1ccc(C)cc1)C1CCN(C(=O)c2ccc3c(c2)OCO3)CC1 (stereo not drawn)	i
CC1=C[C@@H](CN2CCC(C(N)=O)CC2)[C@H](C(C)C)C[C@H]1Cc1nnc(-c2ccncc2)o1	-11%[44.1 µM]
CCCN(C(=O)c1nn(-c2ccc(OC)c(Cl)c2)c(=O)c2c1c1ccccc1n2C)c1ccccc1F	4%
CCN1C(=O)CCN(C(=O)CCC2CCCC2)CC12CCOCC2	-13%
SMILES	Pf Dd2 inh
O=C1c2cnc(-c3ccccc3)nc2OCCN1Cc1ccc(F)cc1F	i
CCCn1cc(CN2CCC(CO)(Cc3ccccc3Cl)CC2)c(C)n1	i
NC(=O)CNC(=O)c1cc2n(n1)CC(c1ccc(Br)cc1)OC2 (stereo not drawn)	-14%
CCOC(=O)c1[nH]c(C)c(CCC(=O)N2CCN(c3cc(Cl)ccc3C)CC2)c1C	0.56µM*
NCCCN1C(=O)CC[C@H]2CN(C(=O)c3ccc4c(c3)CCC4)CC[C@H]21	-4%
CCCNC(=O)N1CCc2cc(OC)c(OC)cc2C1CNC(=O)c1ccccc1C (stereo not drawn)	8.9µM*
COc1cccc(CC(=O)N2C[C@@H](Oc3ccccc3)C[C@H]2C(=O)N2CCOCC2)c1	-7%
O=C(NCc1nnc2ccc(-c3ccccc3)nn12)c1ccc(Cl)cc1	-19%
Cc1ccccc1CN1CCN(C(=O)CN2CCCC2=O)CC(O)C1 (stereo not drawn)	1%
COCC(=O)N1CCCN(C(=O)C2CC2)c2ccccc21	10%
Cc1ccc(COC(=O)c2[nH]c3c(c2C)C(=O)CC(c2ccc(Cl)cc2)C3)cc1 (stereo not drawn)	-6%
N[C@@H]1CCN(Cc2ccccc2OCc2ccc(Cl)cc2)C[C@H]1O	4.5µM*
NC(=O)[C@H](Cc1ccc(O)cc1)NC(=O)C1=C[C@@H](NC(=O)c2cnccn2)[C@@H](O)[C@H](O)C1	1%
CCC(=O)Nc1ccc(C2(C(=O)N3CCN(c4ccccc4F)CC3)CCC2)cc1	-10%
